# Measured values reported in PubChem BioAssay AID1259415 (National Center for Advancing Translational Sciences (NCATS), 2018).
# Where “and” joins values, the source holds several entries; their conditions need not be identical. Identical values can stand only once. The campaign covered roughly 410,000 compounds. About 18,000 (4.4%) were called active. Roughly 7% stayed inconclusive and do not appear here. Cut-off read from the data, not from the text of the source: active = activity change below about -60%; inconclusive = no clear call, values can overlap the other calls; inactive = above about -39%. Many of the other results were omitted from the sample, so actives are more common in it than they were. A structure can be active in one record and inactive in another.
# Assay: qHTS Assay for inhibitors of the human cytomegalovirus (HCMV)
# Details: HFF cells, HCMV-luciferase reporter, 72 h; at 57.5 µM; stronger effect = lower value
# Procedure, shortened: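 Screen run at 2 compound doses on HFFs infected with reporter HCMV, MOI 1 PFU/cell. Luciferase activity from cell lysates at 72 h post infection gave inhibition relative to buffer-only and Salinomycin wells.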
# % is set by controls: 0 for no effect and ±100 for the full control effect.
row,SMILES,"activity change, negative = inhibition"
1,CC1CCN(c2nc3ccc(C(=O)N4CCN(c5ccccc5)CC4)cc3s2)CC1,31.7% (inactive)
2,O=C1CC(Sc2ncn[nH]2)C(=O)N1c1ccccc1 (stereo not drawn),-11.2% (inactive)
3,CCC(=O)Nc1ccccc1-c1nc2ccccc2n(CC(=O)Nc2ccc(C)c(C)c2)c1=O,4.84% (inactive)
4,COc1ccc(CCNC(=O)C(=O)NCC(c2ccco2)S(=O)(=O)c2cccs2)cc1OC (stereo not drawn),0.563% (inactive)
5,COc1ccccc1CNS(=O)(=O)c1ccc(C)cc1,-4.42% (inactive)
6,CCOC(=O)CSc1ncc(-c2cccc(Cl)c2)cn1,23.7% (inactive)
7,Cc1n[nH]c(C)c1S(=O)(=O)N1CCCC(C(=O)NCC2COc3ccccc3O2)C1 (stereo not drawn),-37.1% (inactive)
8,CCCn1c2ccccc2c2cnn(CC(=O)NCCCN3CCCCC3CC)c(=O)c21 (stereo not drawn),5.34% (inactive) and -76.4% (active)
9,COc1cccc(-c2nc(CS(=O)(=O)CC(=O)N3CCN(c4cc(C)ccc4C)CC3)c(C)o2)c1,-75.7% (active)
10,Nc1nc(SCC(=O)Nc2ccc(Cl)c([N+](=O)[O-])c2)n[nH]1,-9.65% (inactive)
11,CC1=C(C(=O)OCc2ccc(C)cc2)C(c2ccccc2Cl)CC(=O)N1 (stereo not drawn),-36.9% (inactive)
12,Cc1nc(SCC(=O)NC2CCCC2)[nH]c(=O)c1C,-10.8% (inactive)
13,Cc1cccc(Nc2cc(C)nc(-n3nc(C)cc3C)n2)c1,-83.8% (active)
14,Cc1ccc(N2CC(C(=O)Nc3ccc(N(C)C)cc3)CC2=O)cc1Cl (stereo not drawn),1.89% (inactive)
15,CCc1ccc(NC(=O)CN2C(=O)C(c3ccccc3)=NC23CCCCCC3)cc1,16.1% (inactive)
16,CCOC(=O)c1c(S(=O)(=O)N2CCCC(C(=O)NCc3cccc(C)c3)C2)c(C)n(C)c1C (stereo not drawn),-0.309% (inactive)
17,COC(=O)c1ccc(Nc2ncnc3sccc23)cc1,-62.4% (active)
18,Cc1cccc2nc(-c3ccc(Cl)s3)c(Nc3ccc4c(c3)OCCO4)n12,19.5% (inactive)
19,CCCC(=O)n1nc(NCc2ccc(OC)cc2)nc1NCc1ccc(OC)cc1,-26.6% (inactive)
20,O=C(c1ccc2c(c1)N(Cc1ccc(Cl)cc1)C(=O)c1ccccc1S2(=O)=O)N1CCCCC1,-15.9% (inactive)
21,COc1ccc(CN2C(=O)CC(Cc3ccc(C)cc3)C2=O)cc1OC (stereo not drawn),-12.9% (inactive)
22,Cc1ccc(C(=O)NC23CC4CC(CC(C4)C2)C3)c(Cl)c1,20.9% (inactive)

row,SMILES,"activity change, negative = inhibition"
1,O=C(Cc1ccc(Cl)cc1)NCC(c1cccs1)S(=O)(=O)c1ccc(Cl)cc1 (stereo not drawn),-8.05% (inactive)
2,Cc1cc(C)cc(NC(=S)NCCc2c[nH]c3ccccc23)c1,-73.6% (active)
3,O=C(O)c1ccc(OCC2CCCO2)cc1 (stereo not drawn),63.5% (inactive)
4,CCOc1ccc(NC(=O)c2c(NCc3cccc(OC)c3OC)sc3c2CCC3)cc1,13% (inactive)
5,COc1cc(C(=O)N(C)Cc2cccc(OC)c2OC)ccc1OCC(=O)Nc1cccc(C(F)(F)F)c1,-86.1% (active)
6,CSc1ncccc1C(=O)N1CCCC(CCC(=O)NCc2ccccc2F)C1 (stereo not drawn),-1.95% (inactive)
7,COc1cc(OC)c(OC)cc1/C=C/c1nc2ccccc2c(=O)n1-c1ccc(Br)c(C)c1,3.49% (inactive)
8,COc1ccc(OC)c(CNC(=O)Cn2nc(C)c3c(C)n(-c4ccccc4)nc3c2=O)c1,-18.6% (inactive)
9,COc1cc(Cl)cc(C2NC(=O)NC(C)=C2C(=O)NCc2ccccc2)c1O (stereo not drawn),3.06% (inactive)
10,COc1ccc(Cc2nnc(N/N=C/c3ccccc3O)[nH]c2=O)cc1OC,-97.9% (active)
11,COc1ccc(OC)c(NC(=O)/C=C/c2ccc(C)o2)c1,33% (inactive)
12,CCOC(=O)c1c(NC(=O)COc2cc(C)ccc2C(C)C)sc(C)c1C,12.8% (inactive)
13,CCC(CC)NC(=O)/C=C/c1cccc([N+](=O)[O-])c1,-60.1% (active)
14,O=C(Nc1ccc2c(c1)OCCO2)C1c2ccccc2OCC(=O)N1Cc1ccccn1 (stereo not drawn),3.21% (inactive)
15,CCCCCCc1cc2cc(-c3nnc(-c4ccccc4)o3)c(=O)oc2cc1O,-100% (active)
16,O=C(CN(Cc1ccccc1)C(=O)CCC(=O)Nc1ccccn1)NCCc1ccccc1,18.2% (inactive)
17,COc1ccc(NC(=O)C(c2ccccc2)N2Cc3ccccc3C2=O)cc1 (stereo not drawn),-2.09% (inactive)
18,CC(C)CCN1CCN=C1N(C)C,3.25% (inactive)
19,CN(C)CCCn1c(-c2ccc(Cl)cc2)csc1=Nc1ccccc1,-19.8% (inactive)
20,O=C(Nc1cc2c3c(c1)C1CCCC1CN3CC1CCCC21)c1ccc([N+](=O)[O-])cc1 (stereo not drawn),-31.6% (inactive)
21,CCCSc1ncc(Cl)c(C(=O)Nc2c(C(=O)Nc3ccccc3)oc3ccccc23)n1,-20.1% (inactive)
22,O=S(=O)(c1ccc2nc(NCc3ccccc3Cl)ccc2c1)N1CCCCC1,-22.2% (inactive)

row,SMILES,"activity change, negative = inhibition"
1,CCCCNc1c(-c2cccc(Sc3ccc(OC)cc3)c2)nc2ccccn12,-28.4% (inactive)
2,COc1ccccc1Nc1nc(N)nc(N)c1S(=O)(=O)c1ccccc1,21.5% (inactive)
3,CC(c1ccco1)N(C(=O)c1ccc(S(=O)(=O)N2CCCCC2)cc1)c1ccccn1 (stereo not drawn),-14.3% (inactive)
4,CCOC(=O)[C@]12CCCC=C1N(Cc1ccc3c(c1)OCO3)C(=O)[C@H](CC(=O)NCc1cccs1)C2,6% (inactive)
5,CC(C)(C)c1cc(C(=O)N/N=C/c2ccc([N+](=O)[O-])s2)n[nH]1,-73.9% (active)
6,Clc1ccc(-c2cc(COc3ccccc3)no2)cc1Cl,0.868% (inactive)
7,COc1ccc2c(Sc3ccc(C)cc3)c(C(=O)NC(C)c3ccccc3)[nH]c2c1 (stereo not drawn),-4.72% (inactive)
8,CCOCCCNC(=O)c1cn(CC)c2ccc(S(=O)(=O)N3CCc4ccccc4C3)cc2c1=O,8.54% (inactive)
9,CN1C(=O)/C(=C/C=C2\SCCN2C)OC1=S,143% (inactive)
10,Cc1ccc2oc(C(=O)Nc3ccc(S(=O)(=O)N4CCCCCC4)cc3)cc(=O)c2c1,5.06% (inactive)
11,CN1C(=O)c2ccccc2Sc2ccc(NC(=O)Cc3ccc(Cl)cc3)cc21,-23.7% (inactive)
12,Cc1cc(F)ccc1NC1(c2ccccc2)C(=O)c2ccccc2C1=O,6.52% (inactive)
13,O=C(NN1C(=O)C2C3C=CC(O3)C2C1=O)c1ccncc1 (stereo not drawn),-8.47% (inactive)
14,O=C(CN1C(=O)S/C(=C\c2ccccc2Cl)C1=O)NC1C=CS(=O)(=O)C1 (stereo not drawn),-66.8% (active)
15,O=C(Nc1nnc([C@H]2C[C@H](O)[C@@H](CO)O2)s1)c1cccc(Cl)c1,40.2% (inactive)
16,CCn1cc2nc(SCc3cccc(F)c3)n(CCc3ccccc3)c(=O)c2n1,-35.3% (inactive)
17,CC1CCN(C(=O)Cn2c(=O)n(-c3ccc(Cl)cc3)c(=O)c3c4c(sc32)CCC4)CC1,3.05% (inactive)
18,CCOc1ccc(OCC)c(Nc2nc3ccccc3n3nnnc23)c1,-1.18% (inactive)
19,COc1ccc(CNC(=O)c2cc3c(-c4ccccc4F)nn(C)c3s2)c(OC)c1,-64.7% (active)
20,Cc1ccc(NC(=O)NNC(=O)c2sccc2-n2cccc2)cc1,-19% (inactive)
21,Cc1ccc(CNC(=O)C2CC(c3ccccc3[N+](=O)[O-])=NO2)o1 (stereo not drawn),-11.5% (inactive)
22,COc1cc(C(=O)Nn2c(CC(C)C)nc3ccccc3c2=O)cc(OC)c1OC,36.7% (inactive)

row,SMILES,"activity change, negative = inhibition"
1,Cn1cc(/C=C/c2nc3ccccc3c(=O)n2-c2ccccc2)c2ccccc21,31.9% (inactive)
2,CC1(C)C2CC=C(/C=N/NC(=O)c3ccc(Cl)cc3)C1C2 (stereo not drawn),23.1% (inactive)
3,Cc1ccc(OC(=O)CSc2nnc(-c3cccs3)o2)cc1,3.01% (inactive)
4,CCc1c(C)nc2c(-c3ccccc3)c(C)nn2c1Nc1ccc(NC(C)=O)cc1,-66.5% (active)
5,Cc1[nH]c2ccccc2c1C(=O)CN1CC(C)CC(C)C1 (stereo not drawn),9.64% (inactive)
6,COc1ccc(S(=O)(=O)NCc2cccn2Cc2cccc(C)c2)cc1,-4.02% (inactive)
7,C=CCNC(=S)N/N=C/c1ccc(C)s1,0% (active)
8,O=C(CSc1nccn1Cc1ccc(F)cc1)NCc1ccccc1,-14.9% (inactive)
9,COc1ccc(CCNC(=O)c2cnc3sc(N4CCCCCC4)nn3c2=O)cc1OC,0.444% (inactive)
10,Cc1ccc(CCNC(=O)c2ccc3c(c2)N(Cc2cc(C)ccc2C)C(=O)c2ccccc2S3=O)cc1 (stereo not drawn),-0.139% (inactive)
11,COc1ccccc1CNC(=O)CS(=O)(=O)c1cccc2nsnc12,22.9% (inactive)
12,COC(=O)c1cc(S(=O)(=O)N2CCN(c3cc(Cl)ccc3C)CC2)c[nH]1,-37% (inactive)
13,CCS(=O)(=O)n1nc(-c2ccccc2)nc1SCc1ccccc1,138% (inactive)
14,O=C(NCc1ccncc1)c1ccc(NS(=O)(=O)c2cccc([N+](=O)[O-])c2)cc1,-29% (inactive)
15,Cc1csc2nc(COC(=O)c3ccc(NC(=O)COc4ccccc4F)cc3)cc(=O)n12,14.4% (inactive)
16,COc1cccc(CNc2nc(C(F)(F)F)nc3ccccc23)c1,-73.3% (active)
17,O=C(Cn1c(=O)nc(-c2ccccc2)c2cc(Cl)ccc21)NCc1ccc(Cl)cc1,4.55% (inactive)
18,CCCc1nn2c(=O)cc(CSCC(=O)Nc3cccc(C)c3)nc2s1,2.89% (inactive)
19,CCN(CCCCOC(=O)c1ccc(OC)c(OC)c1)C(C)Cc1ccc(OC)cc1 (stereo not drawn),-37% (inactive)
20,CC(C)(C)C1CCc2c(sc(NC(=O)c3ccccc3F)c2C(=O)N2CCCCC2)C1 (stereo not drawn),-1.57% (inactive)
21,Cc1ccc(/C=N/NC(=O)C2=NNC(c3ccccc3)(c3ccccc3)C2)c(O)c1,-93.6% (active)
22,O=C(Nc1cccn(Cc2c(Cl)cccc2Cl)c1=O)c1ccc(Cl)cc1,-83.3% (active)
